The source of these data is PubChem BioAssay (NCATS).

In assay [1] the target is Lysosomal acid glucosylceramidase (Homo sapiens) (UniProt P04062). Description: Glucocerebrosidase-p2 (AID 348; in the data active = potency below about 10 µM; note: potency is the fitted concentration of half-maximal effect). To be noted: purified GBA, blue fluorogenic substrate, 40 min. The method, boiled down: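 Compounds titrated from 0.6 nM upwards against 0.2 nM enzyme in pH 5.9 citric acid/KH2PO4, taurocholate, tween-20; blue fluorogenic substrate 80 uM, 40 min room temperature, stopped and read Ex 365/Em 440 for AC50.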
Sequence of Lysosomal acid glucosylceramidase (Homo sapiens) (P04062 whole entry, looked up): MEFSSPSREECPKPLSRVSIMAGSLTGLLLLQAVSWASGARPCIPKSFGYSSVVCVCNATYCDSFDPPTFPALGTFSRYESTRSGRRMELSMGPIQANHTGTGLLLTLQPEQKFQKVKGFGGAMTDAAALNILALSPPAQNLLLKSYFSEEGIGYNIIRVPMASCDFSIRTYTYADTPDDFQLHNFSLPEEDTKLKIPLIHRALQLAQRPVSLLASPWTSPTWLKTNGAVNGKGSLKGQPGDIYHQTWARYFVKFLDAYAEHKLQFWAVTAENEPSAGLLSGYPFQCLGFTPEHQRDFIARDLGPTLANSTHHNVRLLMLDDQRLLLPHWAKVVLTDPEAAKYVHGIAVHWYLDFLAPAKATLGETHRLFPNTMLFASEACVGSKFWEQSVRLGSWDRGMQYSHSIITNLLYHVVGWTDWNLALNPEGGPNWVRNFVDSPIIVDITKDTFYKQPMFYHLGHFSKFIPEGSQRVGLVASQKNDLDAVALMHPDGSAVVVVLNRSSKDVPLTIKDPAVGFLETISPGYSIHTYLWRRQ

Assay [2] can be described thus: AP1 Signaling Pathway (AID 357).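 Note: ME-180 reporter cells stimulated with EGF at its EC50 level; % is set by controls: 0 for no effect and ±100 for the full control effect.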 Conditions: ME-180 AP-1-bla reporter, EGF-induced, beta-lactamase ratio, 5 h; at 7.69 µM (top of the series) unless noted. The method, boiled down:
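AP-1-bla ME-180 cells, Opti-MEM + 0.5% dialyzed FBS, plated overnight 37 °C. Cpd titration + EC50 EGF, 5 h 37 °C. CCF4 2.5 h RT; ex 405, em 460/530 ratio → %activity, AC50.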

Assay [3] addresses Cytochrome P450 1A2 (Homo sapiens) (UniProt P05177). Description: p450-cyp1a2 (AID 410; calls by dose curve; note: potency is the fitted concentration of half-maximal effect;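 for activity change, negative = inhibition: -100% = full effect of reference inhibitor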). To be noted: recombinant CYP1A2, luciferin-ME demethylation, luminescence; series mostly up to 57 µM. The method, boiled down:
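Inhibition was calculated relative to 57 uM furafylline (full inhibition). The reaction used human CYP1A2 at 20nM with Luciferin-ME at its Km, 100uM, driven by an NADPH-regenerating system for 60 min at room temperature.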

A short description of assay [4]: NFAT Signaling Pathway (AID 444).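 Note: carbachol stimulus at about its EC50 of 1 µM final; % is set by controls: 0 for no effect and ±100 for the full control effect.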 To be noted: Jurkat NFAT-bla M1, carbachol, beta-lactamase ratio, 5 h; at 7.69 µM (top of the series) unless noted. The essentials:
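Jurkat cells carrying an NFAT-driven β-lactamase reporter and co-transfected muscarinic M1 receptor were treated with compound plus carbachol (1 uM final, an EC50 level) for 5 h at 37 °C. CCF4 loading followed for 1 h at RT; 460/530 nm ratio gave %activity.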

A short description of assay [5]: Stat Signaling Pathway (AID 446).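 Note: ME-180 cervical cancer cells given 40 pM IL-6 alongside compound; SIE-controlled beta-lactamase reporter measured as 460/530 nm FRET emission ratio; % is set by controls: 0 for no effect and ±100 for the full control effect.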 To be noted: ME-180 SIE beta-lactamase reporter, IL-6 stimulated, 5 h; at 7.69 µM (top of the series) unless noted. The method, boiled down: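 Reporter line: ME-180 cervical carcinoma, SIE-beta-lactamase. Treatment: compound with 40 pM IL-6, 5 hrs, 37 C, in low-serum OPTI-MEM with 10 mM HEPES pH 7.3. Detection: 460/530 nm fluorescence.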

Assay [6] has as its target Glucocorticoid receptor (Homo sapiens) (UniProt P04150). Description: GR-EFC Redistribution (AID 451; calls by dose curve; note: potency is the fitted concentration of half-maximal effect). To be noted: CHO-K1 GR-EFC translocation, beta-gal luminescence, 2 h. The method, boiled down:
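CHO-K1 cells stably expressing nuclear-localized β-gal enzyme acceptor and GR fused C-terminally to the enzyme donor fragment; ligand-driven nuclear translocation restores β-gal by complementation. Compounds titrated up to 46 uM final, 2 h at 37 °C; luminescence read.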

In assay [7] the target is Mitogen-activated protein kinase 10 (Mus musculus) (UniProt Q61831). Description: JNK3 AlphaScreen Assay (AID 530).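 Note: kinase came from lysate of stimulated human HepG2 cells; signal reports phosphorylation of biotinylated GST-cJun 1-79 at Ser73 with 10 µM ATP; % is set by controls: 0 for no effect and ±100 for the full control effect.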 Conditions: JNK3 lysate, c-Jun phosphorylation; series mostly up to 57.1 µM. The essentials:
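JNK3 came from HepG2 lysates pre-activated with IL-1beta and TNF-alpha and phosphorylated biotinylated GST-cJun (1-79) at 10 uM ATP, pH 7.6, room temperature. Compounds were titrated. AlphaScreen signal used anti-phospho-cJun (Ser73) antibody.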
In general terms: Bead proximity is the source of the signal in Alpha formats.

Assay [8] has as its target 3',5'-cyclic-AMP phosphodiesterase 4B (Homo sapiens) (UniProt Q07343). Description: qHTS Assay for Inhibitors of PDE-IV (AID 607; active = well fitted activation curve with a large enough effect in the main read-out, with a control signal flat, not every such curve was filed as active; note: % of control where 0% means no effect). To be noted: HEK293 ACTOne CNG channel cells, membrane potential fluorescence; series mostly up to 22.9 µM. The essentials:
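Cell-based read-out of cAMP via a modified cyclic nucleotide-gated channel and membrane potential dye (535/590 nm) in HEK293 cells expressing PDE4 endogenously. Compounds tested up to 22.9 uM final; 100 uM RO 20-1724 reference.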

The target in assay [9] is Cytochrome P450 3A4 (Homo sapiens) (UniProt P08684). Description: qHTS Assay for Inhibitors and Substrates of Cytochrome P450 3A4 (AID 884; active = well fitted curve in the direction sought with a large enough effect; an effect the other way counts as inactive or inconclusive; note: nearly all actives have a fitted effect of over 50% in size; note: potency is the fitted concentration of half-maximal effect). To be noted: recombinant CYP3A4, Luciferin-PPXE luminescence; series mostly up to 57.1 µM. The essentials:
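20 nM human CYP3A4 with 25 uM Luciferin-PPXE (at KM) in 200 mM KPO4, preincubated 10 min with compound; NADPH regeneration started a 60 min RT reaction. Luciferin detected by luminescence, normalized to 57 uM ketoconazole as full inhibition.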
A general note: Quantitative high-throughput screening tests each substance at several concentrations.

Assay [10] has the same target. Description: qHTS Assay for Activators of Cytochrome P450 3A4 (AID 885; active = well fitted curve in the direction sought with a large enough effect; an effect the other way counts as inactive or inconclusive; note: nearly all actives have a fitted effect of over 65% in size; note: potency is the fitted concentration of half-maximal effect). Conditions: recombinant CYP3A4, Luciferin-PPXE luminescence, 60 min; series mostly up to 57.1 µM. The method, boiled down:
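Signal was normalized against complete inhibition by 57 uM ketoconazole. The reaction used 20nM CYP3A4 with 25uM Luciferin-PPXE, 10-min compound preincubation and a 60-min NADPH-supported step at RT.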

Assay [11] is described as follows: qHTS Assay for Lipid Storage Modulators (AID 1519; calls by dose curve). To be noted: Drosophila S3 cells, BODIPY lipid droplet/cell ratio, laser cytometry, cells loaded with oleic acid; for activity change, negative = inhibition: at 57.5 µM (top of the series). The essentials:
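Cells seeded at 5,000 per well were treated with compounds over a concentration series and loaded with oleic acid (400 uM, as added). Lipid droplet fluorescence (488 nm excitation, 500-530 nm channel) was read by laser-scanning cytometry and normalized to 20 uM Triacsin C.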

Assay [12] can be described thus: Primary qHTS for small molecule stabilizers of the endoplasmic reticulum resident proteome: Secreted ER Calcium Modulated Protein (SERCaMP) assay (AID 1508630; active = well fitted curve in the direction sought with a large enough effect; an effect the other way counts as inactive or inconclusive; note: % is set by controls: 0 for no effect and ±100 for the full control effect). To be noted: SH-SY5Y GLuc-SERCaMP (Gaussia luciferase released on ER calcium loss) secretion, thapsigargin, luminescence; series mostly up to 38.4 µM. The method, boiled down:
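GLuc-SERCaMP-expressing SH-SY5Y cells, pretreated 16 h with compound, are challenged with thapsigargin to empty ER calcium stores; after 4 h, coelenterazine is added directly to the medium and luminescence is imaged.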

Where [13] appears, read: measured here: cell count channel max response.
The mark [14] stands for this setting: measured here: lipid channel max response.

Records with an inconclusive call do not appear. Activity calls are given as the source filed them. Unless noted, calls come from the whole dose curve; as a rule, active = well fitted curve in either direction with a large enough effect (not every such curve was filed as active); inconclusive = small, poorly fitted or top-dose-only effect, or another doubt; inactive = flat fitted curve, though single readings scatter.

Sequence of 3',5'-cyclic-AMP phosphodiesterase 4B (Homo sapiens) (Q07343 whole entry, looked up): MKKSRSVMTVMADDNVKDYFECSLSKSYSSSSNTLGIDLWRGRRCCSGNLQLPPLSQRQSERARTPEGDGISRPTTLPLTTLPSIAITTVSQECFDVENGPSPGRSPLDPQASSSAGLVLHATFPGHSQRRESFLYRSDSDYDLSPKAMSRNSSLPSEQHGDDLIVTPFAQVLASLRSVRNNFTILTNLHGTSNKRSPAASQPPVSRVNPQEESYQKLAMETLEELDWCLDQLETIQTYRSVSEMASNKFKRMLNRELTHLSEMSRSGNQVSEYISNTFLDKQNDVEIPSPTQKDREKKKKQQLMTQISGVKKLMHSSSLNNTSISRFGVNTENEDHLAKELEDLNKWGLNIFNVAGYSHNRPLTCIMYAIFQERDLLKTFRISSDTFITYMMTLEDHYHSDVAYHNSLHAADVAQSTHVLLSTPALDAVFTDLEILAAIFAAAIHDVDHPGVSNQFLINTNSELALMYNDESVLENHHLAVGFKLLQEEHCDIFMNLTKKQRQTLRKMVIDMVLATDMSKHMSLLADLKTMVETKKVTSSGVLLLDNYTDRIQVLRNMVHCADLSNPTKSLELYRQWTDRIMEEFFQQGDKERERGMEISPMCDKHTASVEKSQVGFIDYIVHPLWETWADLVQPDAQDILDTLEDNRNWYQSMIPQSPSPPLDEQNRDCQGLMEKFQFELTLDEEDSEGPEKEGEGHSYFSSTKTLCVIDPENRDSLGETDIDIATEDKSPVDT
Sequence of Cytochrome P450 3A4 (Homo sapiens) (P08684 whole entry, looked up): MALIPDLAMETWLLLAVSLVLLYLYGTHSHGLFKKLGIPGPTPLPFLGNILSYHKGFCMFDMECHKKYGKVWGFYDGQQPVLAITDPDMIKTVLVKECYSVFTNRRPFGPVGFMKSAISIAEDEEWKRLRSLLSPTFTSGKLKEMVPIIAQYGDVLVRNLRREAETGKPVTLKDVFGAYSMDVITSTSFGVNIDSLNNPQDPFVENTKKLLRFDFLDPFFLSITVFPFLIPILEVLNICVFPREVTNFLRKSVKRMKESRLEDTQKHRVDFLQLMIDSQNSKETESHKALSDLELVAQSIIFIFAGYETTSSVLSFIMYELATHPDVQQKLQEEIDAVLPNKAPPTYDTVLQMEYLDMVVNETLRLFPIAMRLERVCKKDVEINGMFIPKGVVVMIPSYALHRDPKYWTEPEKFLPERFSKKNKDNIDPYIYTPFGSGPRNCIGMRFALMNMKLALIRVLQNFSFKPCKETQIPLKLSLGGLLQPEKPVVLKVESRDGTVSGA
Sequence of Cytochrome P450 1A2 (Homo sapiens) (P05177 whole entry, looked up): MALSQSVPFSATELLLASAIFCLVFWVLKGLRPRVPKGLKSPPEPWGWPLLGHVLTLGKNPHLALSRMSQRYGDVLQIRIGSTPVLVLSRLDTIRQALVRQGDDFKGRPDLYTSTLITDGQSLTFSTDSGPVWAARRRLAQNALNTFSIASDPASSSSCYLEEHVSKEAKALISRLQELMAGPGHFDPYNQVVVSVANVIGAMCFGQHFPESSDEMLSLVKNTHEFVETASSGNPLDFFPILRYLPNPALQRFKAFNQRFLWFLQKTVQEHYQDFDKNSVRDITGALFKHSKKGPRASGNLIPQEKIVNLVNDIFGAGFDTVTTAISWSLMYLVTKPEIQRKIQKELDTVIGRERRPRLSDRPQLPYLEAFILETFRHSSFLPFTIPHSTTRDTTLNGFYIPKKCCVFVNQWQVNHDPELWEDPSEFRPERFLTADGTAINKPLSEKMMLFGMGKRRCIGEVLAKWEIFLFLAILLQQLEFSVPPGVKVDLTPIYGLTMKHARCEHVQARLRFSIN
Sequence of Glucocorticoid receptor (Homo sapiens) (P04150 whole entry, looked up, the tested form may be a part): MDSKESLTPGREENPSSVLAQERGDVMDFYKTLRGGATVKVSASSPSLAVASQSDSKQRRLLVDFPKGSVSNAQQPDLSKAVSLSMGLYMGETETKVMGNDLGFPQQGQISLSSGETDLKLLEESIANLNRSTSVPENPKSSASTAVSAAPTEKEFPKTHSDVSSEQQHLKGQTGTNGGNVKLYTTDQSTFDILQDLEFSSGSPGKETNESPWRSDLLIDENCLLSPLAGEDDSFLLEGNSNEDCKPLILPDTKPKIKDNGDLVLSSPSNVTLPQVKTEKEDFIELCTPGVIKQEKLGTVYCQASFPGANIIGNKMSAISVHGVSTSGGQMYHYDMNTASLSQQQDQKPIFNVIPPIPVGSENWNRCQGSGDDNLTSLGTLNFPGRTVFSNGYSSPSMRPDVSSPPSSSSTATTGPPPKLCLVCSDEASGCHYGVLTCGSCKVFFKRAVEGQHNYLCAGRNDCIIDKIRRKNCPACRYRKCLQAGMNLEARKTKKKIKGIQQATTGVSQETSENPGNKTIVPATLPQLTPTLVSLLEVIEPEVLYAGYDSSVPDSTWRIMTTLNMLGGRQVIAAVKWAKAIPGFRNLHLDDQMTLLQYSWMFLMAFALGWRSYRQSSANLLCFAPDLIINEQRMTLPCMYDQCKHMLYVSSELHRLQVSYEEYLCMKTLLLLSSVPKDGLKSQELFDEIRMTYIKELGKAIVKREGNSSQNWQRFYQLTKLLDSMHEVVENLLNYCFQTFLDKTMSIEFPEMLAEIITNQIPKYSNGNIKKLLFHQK

Consider `O=C(c1cccc(F)c1)N1CCC[C@@]2(CCN(c3ccncc3)C2)C1`, for which the Potency in assay [1] was > 11.4 µM (inactive); in assay [6] it was > 46 µM (inactive); in [9], 0.316 µM (active). The activity change, negative = inhibition in [2] was -0.222% (inactive); in assay [4], -14.9% (inactive); in [11], 6.94% (inactive). For the same compound, the Potency result in assay [3], in assay [8], in [10] and in assay [12] was “inactive” each time. Also, the activity, negative = inhibition in assay [5] is -5.12% (inactive). Further, the call in [7] was inactive. In addition, the values for the max response in [11] (setting [13]) and in assay [11] (setting [14]) were 20% and 29.4%, respectively.
`O=C(c1cccc(F)c1)N1CCC2(CC1)CCN(c1ccccc1)CC2`: the Potency is > 11.4 µM (inactive) in assay [1], 15.8 µM (active) in assay [3], > 46 µM (inactive) in assay [6] and 7.94 µM (active) in [10]. Further, the values for the activity change, negative = inhibition in assay [2], in [4] and in assay [11] were -0.371% (inactive), -2.46% (inactive) and 3.88% (inactive), respectively. The activity, negative = inhibition in [5] is -10.8% (inactive). Also, the outcome in [7] was inactive. Further, the Potency entry in assay [8], in [9] and in assay [12] was “inactive” each time. The max response was -3.82% in [11] (setting [13]) and 4.22% in [11] (setting [14]).
Consider `COCC(=O)N1CCC[C@@]2(CCN(C(=O)Nc3cccc(F)c3)C2)C1`, for which the Potency is > 11.4 µM (inactive) in assay [1] and > 46 µM (inactive) in assay [6]. The figures for the activity change, negative = inhibition in assay [2], in [4] and in [11] were -14.2% (inactive), 9.68% (inactive) and 2.12% (inactive), respectively. Further, the Potency result in assay [3], in [8], in assay [10] and in assay [12] was “inactive” throughout. For the same compound, the activity, negative = inhibition in [5] is -1.05% (inactive). In [7], the result was inactive. In addition, the max response in [11] (setting [13]) came to 19.2%; in [11] (setting [14]) it was 23.6%.
Turning to `O=C(Oc1ccccc1)N1CCC2(CC1)CCN(c1ccccc1)CC2`, the results for the Potency in assay [1], in assay [6] and in assay [10] were > 11.4 µM (inactive), > 46 µM (inactive) and 3.16 µM (active), respectively. The activity change, negative = inhibition in assay [2] is 20.6% (inactive); in assay [4] it was -26.1% (inactive); in assay [11] it was -1.08% (inactive). The Potency result in assay [3], in [8], in assay [9] and in assay [12] was “inactive” throughout. Further, in assay [5], the activity, negative = inhibition was -1.28% (inactive). Also, the call in assay [7] was inactive. The max response is -1.11% in assay [11] (setting [13]) and -1.37% in assay [11] (setting [14]).
`CS(=O)(=O)N1CCC2(CCN(Cc3ccncc3)CC2)CC1`: the Potency in assay [1] was > 11.4 µM (inactive); in [6] it was > 46 µM (inactive). For the same compound, the activity change, negative = inhibition is -1.98% (inactive) in [2], -4.26% (inactive) in [4] and 5.08% (inactive) in assay [11]. Moreover, the Potency entry in [3], in assay [8], in [10] and in assay [12] was “inactive” in each case. Further, the activity, negative = inhibition in assay [5] is 10.3% (inactive). Also, the compound was classed as inactive in assay [7]. The max response in assay [11] (setting [13]) was determined as 9.75%; in assay [11] (setting [14]) it was 18.4%.
For the compound `Cc1noc(C)c1C(=O)N1CCC2(CCCN(Cc3nccs3)C2)CC1`, the Potency in assay [1] is > 11.4 µM (inactive); in [6] it was > 46 µM (inactive). Besides, the values for the activity change, negative = inhibition in [2], in [4] and in assay [11] were -7.07% (inactive), -16.6% (inactive) and 5.37% (inactive), respectively. Also, the Potency result in assay [3], in assay [8], in [10] and in assay [12] was “inactive” in each case. Moreover, in [5], the activity, negative = inhibition was -1.5% (inactive). The outcome in assay [7] was inactive. The max response turned out to be 14.6% in [11] (setting [13]) and 22.3% in assay [11] (setting [14]).
